Assay results: publication PMC13494018
Unmarked numbers belong to inactive results. No rule for the calls is given here.

Molecular target: VTCN1, Q7Z7D3
Sequence (Q7Z7D3 whole entry): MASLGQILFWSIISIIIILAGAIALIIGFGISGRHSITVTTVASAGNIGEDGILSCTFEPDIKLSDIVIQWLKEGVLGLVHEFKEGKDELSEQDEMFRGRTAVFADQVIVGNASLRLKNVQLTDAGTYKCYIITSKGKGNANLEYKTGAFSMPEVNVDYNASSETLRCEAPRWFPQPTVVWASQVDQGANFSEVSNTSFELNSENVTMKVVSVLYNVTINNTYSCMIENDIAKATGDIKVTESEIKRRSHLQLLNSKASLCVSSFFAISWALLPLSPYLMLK

| Binder | binding in a display sort |
| --- | --- |
| design_609_7ee6ce64-4629-41e8-bcb4-ba0da017284d_250_dldesign_0_cycle1_af2pred (protein) MEEVKKKAEKALKEAKAALKEAKALGNEEAIKAAEQAIKFAKKALEYAEKGDLNGAEAYLEAAKHALKVAKDAIKAAKKAA | not found |
| design_609_7ee6ce64-4629-41e8-bcb4-ba0da017284d_143_dldesign_0_cycle1_af2pred (protein) EEEKKELLESESYAIQAAHAVAAKDPATAEEAKEAFEYVALVGVEKARELLEKAKTDAESLKAAVAEAKELAKEVKKKLE | not found |
| design_609_7ee6ce64-4629-41e8-bcb4-ba0da017284d_739_dldesign_0_cycle1_af2pred (protein) SEASKAAAEAYEKLAETEYLAKKAKESNAEEAEKYAKEAKEAAKEAIEAAKKAAELAPEGAPLMKKVEEKAKKAAEEAEKYAKKKK | not found |
| design_609_7ee6ce64-4629-41e8-bcb4-ba0da017284d_187_dldesign_0_cycle1_af2pred (protein) AEAEKAKAEEAAKVAEEKIKKVEKLDPKKAEELRKKLKEAMAKPDAYKAVAKVSHDAYEALAEAEWEKRK | not found |
| design_609_7ee6ce64-4629-41e8-bcb4-ba0da017284d_123_dldesign_0_cycle1_af2pred (protein) GAKAVAAAAHDGYQAIAEASKDAEELKKAEEAGLKAVEETGKATGDTATAKAAKERLKRYADRELKKSKKKEEEKKKKLLE | not found |
| design_608_fd41b8f9-4da9-4c78-93ec-aaa316ed4933_2157_dldesign_0_cycle1_af2pred (protein) SELEEEIKKLAKELNEAIMKLADLASPEETREAAKKALEAKKLAKEDPEKGLEKLKEALKETKKLLEKAEKEN | not found |
| design_608_fd41b8f9-4da9-4c78-93ec-aaa316ed4933_1996_dldesign_0_cycle1_af2pred (protein) AEKAKELREQAEKLREEARKYAEYAPPEVVHELYQAAAESISYFNLAEKGEATEEQIKEGEEAFKKLKELTEEIKERAKKAEEEA | not found |
| design_609_7ee6ce64-4629-41e8-bcb4-ba0da017284d_741_dldesign_0_cycle1_af2pred (protein) EKELAEEVIKKIKEKAEKAIKEGVSREEAEKVIKEIEELATKASWEAPEYAKELNRAAKEEKKKIKKAVEEREA | not found |
| design_609_7ee6ce64-4629-41e8-bcb4-ba0da017284d_665_dldesign_0_cycle1_af2pred (protein) MDEEKLKMAEEEMKEGEKYAKAAKAALKKGDAKKAATLASEALASYNAAAHLYELAGDKEKAKKALEEGKKVVEEVGAAVKA | not found |
| design_609_7ee6ce64-4629-41e8-bcb4-ba0da017284d_97_dldesign_0_cycle1_af2pred (protein) NKLEEAKKAVKKLKELAKKAKEVAKDLKKTEELVKKAEEEYKKAIKLAREAAKEGDEETKKEAKKLAEEAHEAYNEALLALVKARE | not found |
| design_609_7ee6ce64-4629-41e8-bcb4-ba0da017284d_81_dldesign_0_cycle1_af2pred (protein) SKALADALRAAQRALRALGRRAAALDPALAAEVTAALFAVYDQSTAEAAKAAADAAVAAATARIAALEAAA | not found |
| design_608_fd41b8f9-4da9-4c78-93ec-aaa316ed4933_2353_dldesign_0_cycle1_af2pred (protein) SNKEEADLLRELARAAKAAGAALAALAAADPSEAARAAALKAEFSQALFDAADGKLNEAEIKAIIARMEAVAAAA | not found |
| design_608_fd41b8f9-4da9-4c78-93ec-aaa316ed4933_2179_dldesign_0_cycle1_af2pred (protein) MKEEEAKKAIEEAKKAIKEAREVGKELAKKDPSKKAFVDEAAKKLHELREKLAEAESLLKKDPEKAKKLAEEVKKKAKEIKKELEKA | not found |
| design_608_fd41b8f9-4da9-4c78-93ec-aaa316ed4933_2496_dldesign_0_cycle1_af2pred (protein) EEEVREEAERIRERAKEIAEKAKKLAEEAEKDPSKAKEAEEKSRKLAEELRELGERARELGDEEAARAAAEAAAVAHEARAEAYAIAN | not found |
| design_609_7ee6ce64-4629-41e8-bcb4-ba0da017284d_91_dldesign_0_cycle1_af2pred (protein) SDLENNKKALQYAEAAAEAAEFGSLKAAQGLLKKAAELATDEETKKLLLEAAEKEDLKELLKLAKEAAKKLKKNVE | not found |
| design_609_7ee6ce64-4629-41e8-bcb4-ba0da017284d_519_dldesign_0_cycle1_af2pred (protein) SEEAERELTLAKGYAELAKELAEQGPKAAKSAVKDAEKEAKEAEKIDPEVGKKAKELAEEAKKYVEEKEK | not found |
| design_608_fd41b8f9-4da9-4c78-93ec-aaa316ed4933_2202_dldesign_0_cycle1_af2pred (protein) DEYLKEAEKVYKETKKVIEEAKKKEKEEALKEIAKATQEATMKLTELAAEAAREGDKETAEKIRELRRELIEYATKVAEEVKAK | not found |
| design_609_7ee6ce64-4629-41e8-bcb4-ba0da017284d_829_dldesign_0_cycle1_af2pred (protein) LEEELKKAIEEAKKAVKELKEAAKKRPLTPEEIAKLVTKVSNELGKVRFLSAEALVNKKYEKVGEEGRKAAKEIREEAKEAIKLSKEK | not found |
| design_608_fd41b8f9-4da9-4c78-93ec-aaa316ed4933_2334_dldesign_0_cycle1_af2pred (protein) MTPEEKQEMVKQAVELVKNAKGAFDALEAADLIIEAYEKDPEAGKQAIEAAKAEAEKKIKENPLLGKTALRMIENAEIAMKNLE | not found |

| Binder | binding in a display sort |
| --- | --- |
| design_608_fd41b8f9-4da9-4c78-93ec-aaa316ed4933_2397_dldesign_0_cycle1_af2pred (protein) RDKLLMYVAAVRGAARIAKDDPEKGKEALEIETEELVEVMAKASEEEAAEAKELAVAAAAEVDPEIAEWVRKFIEEKLKEKR | not found |
| design_608_fd41b8f9-4da9-4c78-93ec-aaa316ed4933_2434_dldesign_0_cycle1_af2pred (protein) AAEEAIKKAKKIVEEAVKIMEEAGKKNPEYKEEFEKKNKKIKELLKEAEKLVKEGKKEEGIKTAVKAAHEAREAKAEAEWILRRN | not found |
| design_609_7ee6ce64-4629-41e8-bcb4-ba0da017284d_862_dldesign_0_cycle1_af2pred (protein) MEVAKLAHEALEAAAEGEAVAKNDPEKREKLRELARKAREAAKKGDVEEAKKLAKEVKKLAKALEKEKKEKEK | not found |
| design_609_7ee6ce64-4629-41e8-bcb4-ba0da017284d_730_dldesign_0_cycle1_af2pred (protein) SEQAKEELEKQEKVKEVAKKVRKALKELEEAGDEEAKKEAEKLRKEASEARLLAADDPEKGLEEMKKVLEKAEKKLKEVKAKL | not found |
| design_609_7ee6ce64-4629-41e8-bcb4-ba0da017284d_478_dldesign_0_cycle1_af2pred (protein) DAVKKAAEEAAKEAAKHPKGEKIAKAIEKGAEVAIKNSDKSFSQAAGDGASTIISLLGKEAGVDAIEAQDYADYWLDLVEKNS | not found |
| design_608_fd41b8f9-4da9-4c78-93ec-aaa316ed4933_2418_dldesign_0_cycle1_af2pred (protein) NKLLKEAIEALKKGIEAAKKGDLMEAQAYFTEARFYAEKYAKENPEYKEKAEKAAELAKEAIKTNGTPEAIKLAEEARKLLEEI | not found |
| design_609_7ee6ce64-4629-41e8-bcb4-ba0da017284d_842_dldesign_0_cycle1_af2pred (protein) SMREEELEADRKKVDEGAKELKKLGEEAAKKAKTWEEFVKGHKELREKAKEVVDAALPEVKPYAEKAASKVVHDARQKGAENVQKQK | not found |
| design_609_7ee6ce64-4629-41e8-bcb4-ba0da017284d_654_dldesign_0_cycle1_af2pred (protein) AAAEQAKLKAEAKALMAAMKAAGKAGDVAAVEAAAKAALAKAKELAKIDPALGSKLAAEIHETRAEALSTARKTREEKKKEEELKK | not found |
| design_608_fd41b8f9-4da9-4c78-93ec-aaa316ed4933_2275_dldesign_0_cycle1_af2pred (protein) MEKVKEEAEKLREEAEKAAKAGDVKAVSEAAHKLAELAAEAERESEEAGKVAREALRELREEAKAALAKRAAAAAA | not found |
| design_609_7ee6ce64-4629-41e8-bcb4-ba0da017284d_367_dldesign_0_cycle1_af2pred (protein) KRKEEQLEKLKKLAEELEKKAKEYEKDKNFKEVAKAYKEAAKKLKEAAKTGDSKVAHEARQKAAEAEWLEKKAK | not found |
| design_609_7ee6ce64-4629-41e8-bcb4-ba0da017284d_830_dldesign_0_cycle1_af2pred (protein) MESLKETFEKMAKLVKKFAEYLEKLDPEAGKKTLEILKKGEEAKTPSEAISLVLRAAVYGAKELGKYDKELALEKLEKVFDL | not found |
| design_609_7ee6ce64-4629-41e8-bcb4-ba0da017284d_21_dldesign_0_cycle1_af2pred (protein) SLEEELNKKKTEELIEEGIKALKEYAEKGKLEEGKAIASKKVQEAFDLGYEEGREAARKVREAYDKLAKEIEKKKA | not found |
| design_609_7ee6ce64-4629-41e8-bcb4-ba0da017284d_738_dldesign_0_cycle1_af2pred (protein) MEEALARIDAALKRAKELAKEAEKAGDKKAAAEMESAIAFAEQQRENALKGSPEYAKKAAEAAEAYTDRKIKRAEEIRKKK | not found |
| design_608_fd41b8f9-4da9-4c78-93ec-aaa316ed4933_2160_dldesign_0_cycle1_af2pred (protein) MEEKAKKYLEAAKKAKKYAEYAAKIDKEAAEKAKEAAKLLEEAAKLYLEGADEEEIEKASKKAAEKLGEARFEYNVVKQKEKRK | not found |
| design_609_7ee6ce64-4629-41e8-bcb4-ba0da017284d_287_dldesign_0_cycle1_af2pred (protein) MLKEEAKKVAEKGKKEGKYEEAIKELSEIAAKAYELAAEKLLDKETKEEGEKYREAARLARELGKELEKAA | not found |
| design_608_fd41b8f9-4da9-4c78-93ec-aaa316ed4933_2243_dldesign_0_cycle1_af2pred (protein) DEAKKEAAKAAQKAYEAIAEAEQAIRSGNAEELKKAAEEAKKAAKEAEKAAKKSKDKEVKEELKRVAKKAKEAAKKAKEAAKKLEA | not found |
| design_609_7ee6ce64-4629-41e8-bcb4-ba0da017284d_401_dldesign_0_cycle1_af2pred (protein) AIEELIKKGKERGEKAAKRVKEGTMTPEAAKDIFKNIIKELAKAGGEEEGKKIALEGADLLAEADPEFGKKFKKEVEKE | not found |
| design_609_7ee6ce64-4629-41e8-bcb4-ba0da017284d_297_dldesign_0_cycle1_af2pred (protein) SPEEMIKKGKELVEKRLEKAKKTAEEKTPEEAKREAEAAVAFAEGVAEALAKHPEAAAAGEALLKETKEEAEKIIKKAKE | not found |
| design_608_fd41b8f9-4da9-4c78-93ec-aaa316ed4933_2208_dldesign_0_cycle1_af2pred (protein) AAAAAAKAKALADAAKKAAKEYVKYAKEEDPEKGRKLLYEDMKKAYALAKADPALAPAAKEIAKIAQEAFQEIADIIGEKK | not found |
